Experimental data taken from the supplement of paper PMC9950053.
Structures can show the parent of a compound that is named as a salt.

Tested on: Danio rerio larvae (5 dpf)
Experiment: excitability (activity period 17 minus period 16, 1-s interval sound) minus DMSO control (percentage points); higher = more acoustic excitability than DMSO larvae
Details: 10 µM; exposure time: 3 h pre-incubation + 3 h imaging
Description: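 Wild-type 5 dpf zebrafish larvae (n=48 per drug, 96-well plates, 28.5 °C) were exposed to Tocris FDA-approved library compounds at 10 µM (0.1% DMSO) for 3 h before and 3 h during imaging. Images were taken every 6 s during visual (moving coloured lines) and acoustic stimuli, and larvae were tracked with the DeepLabCut-based Z-LaP Tracker. Each behavioural measure is the treated-group mean minus the DMSO vehicle control mean (n=844), in percentage points. This mapping covers compounds with 4-character plate codes.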

CC(C)C[C@H]1C(=O)N2CCC[C@H]2[C@]2(O)O[C@](NC(=O)[C@@H]3C=C4c5cccc6[nH]c(Br)c(c56)C[C@H]4N(C)C3)(C(C)C)C(=O)N12 [Bromocriptine mesylate] was tested. Which excitability did it give?
The excitability was 18.2.

For CN1C[C@H](C(=O)N[C@]2(C)O[C@@]3(O)[C@@H]4CCCN4C(=O)[C@H](Cc4ccccc4)N3C2=O)C[C@@H]2c3cccc4[nH]cc(c34)C[C@H]21 [Dihydroergotamine mesylate], which excitability is on record?
Its excitability is 0.33.

With C=C1C[C@@H]2[C@H](CC[C@]3(C)C(=O)CC[C@@H]23)[C@@]2(C)C=CC(=O)C=C12 [Exemestane] as the molecule, how does the excitability read?
The excitability was 11.9.

Which excitability does the source give for COc1cc2c(cc1OC)C1CC(=O)C(CC(C)C)CN1CC2 (stereo unspecified) [Tetrabenazine] here?
The excitability was 22.4.

With CC(O)(CS(=O)(=O)c1ccc(F)cc1)C(=O)Nc1ccc(C#N)c(C(F)(F)F)c1 (stereo unspecified) [Bicalutamide] as the molecule, how does the excitability read?
Its excitability is 3.42.

Which excitability does the source give for Cc1cccc([C@H](C)c2c[nH]cn2)c1C [Dexmedetomidine hydrochloride] here?
Its excitability is 5.7.

With O=c1[nH]c2ccccc2n1C1CCN(CCCC(c2ccc(F)cc2)c2ccc(F)cc2)CC1 [Pimozide] as the molecule, how does the excitability read?
Its excitability is -0.377.

How did the excitability turn out when C=CCN1C[C@H](C(=O)N(CCCN(C)C)C(=O)NCC)C[C@@H]2c3cccc4[nH]cc(c34)C[C@H]21 [Cabergoline] was run?
The excitability was 12.4.

How did the excitability turn out when N[C@@H]1C[C@H]1c1ccccc1 [Tranylcypromine hydrochloride] was run?
Its excitability is 3.55.

CC[C@@H](C(N)=O)N1CCCC1=O [Levetiracetam] was tested. Which excitability did it give?
The excitability was 1.58.

With CCN(C)C(=O)Oc1cccc([C@H](C)N(C)C)c1 [Rivastigmine tartrate] as the molecule, how does the excitability read?
The excitability was 3.52.
